This is a sample that favours compounds with a hit; in the whole collection about 3.2% have one here.
CRFR2-BP antag – CRF-BP/CRF-R2 complex antagonism | HEK293 CRF-R2/CRF-BP, CRF-induced calcium fluorescence | inhibition, % at 11.8 µM | hit rate 0.59% among 350,000;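 active = inhibition of the ligand-induced calcium signal above about 50% at the single tested concentration, limit read from the data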
aDG glyco act – increases alpha dystroglycan glycosylation. Pro5-aDG cells, alpha-DG glycosylation AlphaScreen (IIH6); 0% Pro5, 100% B10-LARGE cell signal. activation, % at 10 µM. hit rate 0.22% among 360,000. AID 624168;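 active = activation of at least 8% versus controls, or a plate z-score of at least 8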;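 note: Pro5 are CHO cells carrying HIG-tagged alpha-DG that lacks glycosylation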
CRFR2-BP ag – agonists of human CRF-binding protein/CRF-R2 receptor complex | hit rate 0.46% among 350,000 | activation, % at 13.2 µM | AID 588473 | HEK293 CRF-R2/CRF-BP, calcium dye fluorescence (FLIPR); percent of saturating CRF peptide response;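 active = activation of at least 50%, plus an integration ratio under a set limit after plate pattern correction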;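 note: plate controls were neutral control wells without compound for no effect and CRF at EC100 for full effect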
H9c2 protect – myocardial damage modulation in H9c2 cells | H9c2 cardiomyocytes, H2O2 injury protection, ATPLite, 2 h | protection from H2O2 cell death, % at 20 µM | hit rate 0.63% among 360,000;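 active = compounds giving at least 50% protection of heart cells from peroxide-induced death in the single-dose screen, raw or plate-pattern-corrected value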;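 note: 0% = DMSO wells with peroxide and 100% = DMSO wells without peroxide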
PfG6PD inh – PfG6PD (Plasmodium falciparum) enzyme inhibition. PfGluPho enzyme, NADPH resazurin-diaphorase fluorescence. inhibition, % at 20 µM. hit rate 0.78% among 350,000. AID 504690;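 active = inhibition reaching at least a set limit at 20 µM in the primary screen, cut at about 59% in these data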;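 note: 0% = DMSO wells with substrate and 100% = DMSO wells lacking glucose-6-phosphate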
FAS-TE inh – blocks the thioesterase domain of human fatty acid synthase; P49327; recombinant FAS-TE, OMFH fluorogenic substrate, fluorescence endpoint; inhibition, % at 15 µM; hit rate 0.67% among 360,000; AID 602261;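 active = compounds whose normalised, plate-corrected inhibition of enzyme fluorescence in the single-dose primary screen is 50% or more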;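 note: 0% = DMSO with enzyme and 100% = substrate without enzyme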
PfGluPho conf – PfG6PD inhibition, single-dose confirmed; shares compounds with PfG6PD inh; recombinant PfGluPho, NADPH-diaphorase-resazurin fluorescence; inhibition, % at 20 µM; hit rate 34% among 2,400; AID 504753;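 active = inhibition of at least 50% at 20 µM in any single replicate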;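 note: 0% = DMSO with substrate and 100% = DMSO lacking glucose-6-phosphate substrate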
Diaphorase 10uM – inhibits diaphorase or oxidizes, flagging false PfG6PD hits; shares compounds with PfG6PD inh; diaphorase-coupled resazurin reduction, fluorescence, NADPH 10 uM; inhibition, % at 20 µM; hit rate 39% among 820; AID 504862;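 active = average inhibition reaching 50% or more with the compound at 20 µM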;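 note: resorufin red fluorescence formed as diaphorase reduces resazurin using NADPH; 0% = DMSO with enzyme and 100% = DMSO without enzyme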
Diaphorase 30uM – counter-screen for P. falciparum G6PD inhibitors: diaphorase inhibitors, oxidizers; shares compounds with PfG6PD inh; Diaphorase/resazurin coupled assay, resorufin fluorescence, 30 uM NADPH; inhibition, % at 20 µM; hit rate 29% among 820; AID 504863;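 active = inhibition averaging 50% or more, tested at 20 µM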;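 note: 0% = DMSO with enzyme and 100% = DMSO wells lacking diaphorase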
Numbers without * were called inactive; . = no result shown.

SMILES	CRFR2-BP antag	aDG glyco act	CRFR2-BP ag	H9c2 protect	PfG6PD inh	FAS-TE inh	PfGluPho conf	others
C#CCOc1ccc(/C=C2\SC(=S)N(Cc3cccnc3)C2=O)cc1	17	1	0	-3	-3	4	.
Cc1ccccc1-n1c(N)c(C(=O)Nc2ccc(F)cc2)sc1=S	7	0	-1	2	34	1	.
O=C(CN1CCN(c2ccc(O)cc2)CC1)Nc1ccc2c(c1)OCCCO2	7	0	0	-6	79*	-1	27
CCOC(=O)c1cnc(-n2nc(C)cc2C)nc1NC1CCCC1	2	2	-1	-7	-7	16	.
O=C(Cn1cnc2ccccc21)N/N=C/C(Br)=C/c1ccccc1	-12	0	-2	-12	-3	-18	.
CC(=O)Nc1cccc(NS(=O)(=O)c2cc3c4c(c2)CCN4C(=O)CC3)c1	-12	0	3	1	-3	-18	.
CN1CCN(c2ccc(Cl)cc2NC(=O)c2ccc(S(=O)(=O)N(C)C)cc2)CC1	-2	0	3	12	-12	-5	.
Nc1ccccc1SC(CC(=O)c1ccccc1)c1cccc([N+](=O)[O-])c1 (stereo unspecified)	-16	0	2	-15	70*	20	22
O=C(Nc1cccc(C(=O)N2CCCCC2)c1)c1ccccc1Br	-20	0	-7	6	-1	-2	.
O=C(Nc1ccc(Cl)cc1)c1ccc(-n2cccn2)c([N+](=O)[O-])c1	-29	1	0	-19	70*	26	15
CCCn1c(=O)c(C(=O)Nc2cccc(C)c2)c(O)c2ccccc21	-7	0	3	45	14	18	.
Cc1cccc(C(=O)NC(=S)N2CCN(C)CC2)c1	22	0	-1	1	1	-7	.
Cc1oc(-c2ccc(-c3ccccc3)cc2)nc1CN1CCN(CC(=O)N(C)C)CC1	-6	0	1	9	4	-7	.
N#C/C(=C/c1ccc(N2CCOCC2)o1)c1ccc(Cl)cc1	0	-1	1	-20	78*	-10	12
COc1cc(-c2cc(C(=O)N(C)Cc3ccccc3)c3ccccc3n2)cc(OC)c1OC	9	0	-2	35	20	16	.
CCOC(=O)C1=C(C)Nc2ncnn2C1c1cccnc1 (stereo unspecified)	14	0	-2	3	-8	-8	.
O=C(CCCOc1ccc(Cl)cc1Cl)N/N=C/c1cccc([N+](=O)[O-])c1	-22	1	6	-5	112*	10	69*	Diaphorase 10uM=59*;Diaphorase 30uM=48
CCN(CC(=O)NCc1cccs1)C(=O)c1ccc(S(=O)(=O)Nc2ccccc2Cl)cc1	-1	0	1	2	-12	-6	.
CC(C)(C)C(=O)NC1CC2CCCC(C1)N2C(=O)Nc1cccc(Cl)c1 (stereo unspecified)	-3	0	0	3	37	-7	.
COc1cc(Sc2ccc(C)cc2)c(OC)cc1N	38	-1	-2	0	60*	-5	56*	Diaphorase 10uM=17;Diaphorase 30uM=17
CCC1(c2ccc(F)cc2)NC(=O)N(CC(=O)N(C)C2CCS(=O)(=O)C2)C1=O (stereo unspecified)	-1	0	-1	3	6	-8	.
Cc1ccc(-n2c(N)c(C(=O)Nc3ccccc3F)sc2=S)cc1C	-4	0	-2	-5	70*	18	-3
COc1cccc(CNc2ccc3[nH]c(=O)[nH]c3c2)c1OCc1ccc(F)cc1	3	0	0	2	112*	6	51*	Diaphorase 10uM=-9;Diaphorase 30uM=-1
Nc1ccccc1C=C1Cc2ccccc2C1=O	-20	0	13	-8	32	-5	.
Cc1ccccc1S(=O)(=O)NC(=O)C1(C)CCN1C(=O)Cc1ccc(C(C)(C)C)cc1 (stereo unspecified)	.	1	.	5	.	-8	.

Assay outcomes as filed in PubChem BioAssay.
